Compound activity (PubChem BioAssay)
This is a sample that favours compounds with a hit; in the whole collection about 1% have one here.
FBPA coupling cs = inhibits coupling enzyme system, counter-screen for aldolase hits; coupling enzyme system counterscreen, AmpLite Red fluorescence; activity change, negative = inhibition, % at 58.2 µM, hits read low; actives 0.67% (n = 290,000); in the data active means activity change below about -30%; further: on the % scale 0 is the no-effect control and ±100 the full control effect
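Activity here indicates interference with the coupling reaction, not aldolase inhibition. Compounds at 57.5 uM final met coupling enzymes for 10 min at RT; substrate and AmpLite Red detection followed, with a 525/598 nm fluorescence read after 20 min.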
TCR activator = activators of T cell receptors; primary human leukocytes, anti-CD3, IL-2 HTRF, 48 h; Potency, µM (doses to about 9.22 µM), inactives show at the highest dose activation of IL-2 secretion, hits mostly activators; 330,000 tested, under 10 active; AID 504894; further: % of control where 0% means no effect
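Using a-CD3 beads without co-stimulation, primary human leukocytes were exposed to compounds for 48 hr. An HTRF IL-2 kit measured the cytokine, with europium-to-d2 energy transfer producing emission at 665nm upon 320nm excitation.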
TRb-SRC2 inh = disrupts binding of human TR beta to SRC2 | P10828 | Potency, µM (titrated, usually from 106 µM), inactives show at the highest dose activity change, negative = inhibition, most hits filed as inhibitors | AID 1469 | actives 0.065% (n = 280,000) | TRbeta-SRC2 peptide binding, fluorescence polarization; receptor liganded with 1 µM T3;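 further: potency means the concentration at half of the fitted maximal effect; plate controls were bound peptide for no effect and peptide without receptor for full effect; nearly all actives have a fitted effect of over 50% in size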
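Read-out is fluorescence polarization (555 nm excitation, 632 nm emission) of a Texas Red SRC2 coactivator peptide; loss of signal reflects blocked binding to human TRb ligand-binding domain in the presence of 1 uM T3.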
NPSR antagonist = neuropeptide S receptor (human) antagonism, cAMP; Potency, µM (highest dose often 38.3 µM), for the others: top-dose activity change, negative = inhibition, actives largely listed as inhibitors; Q6W5P4; CHO-NPSR cells, cAMP TR-FRET, antagonist mode; actives 1% (n = 220,000); further: potency means the concentration at half of the fitted maximal effect; on the % scale 0 is the no-effect control and ±100 the full control effect; nearly all actives have a fitted effect of over 50% in size
TSHR antag = antagonists of human thyroid stimulating hormone receptor | TSHR-expressing cells, TSH-stimulated cAMP HTRF, 2 h; stronger effect = lower value | activity change, negative = inhibition, % at 11.5 µM | actives 0.2% (n = 330,000) | AID 504810;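 active means activity change below a set negative limit, meaning inhibition stronger than a set level, cut at about -70% in these data; inconclusive means activity change between two set negative limits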; further: on the % scale 0 is the no-effect control and ±100 the full control effect
Target sequence (P16473 whole entry, looked up): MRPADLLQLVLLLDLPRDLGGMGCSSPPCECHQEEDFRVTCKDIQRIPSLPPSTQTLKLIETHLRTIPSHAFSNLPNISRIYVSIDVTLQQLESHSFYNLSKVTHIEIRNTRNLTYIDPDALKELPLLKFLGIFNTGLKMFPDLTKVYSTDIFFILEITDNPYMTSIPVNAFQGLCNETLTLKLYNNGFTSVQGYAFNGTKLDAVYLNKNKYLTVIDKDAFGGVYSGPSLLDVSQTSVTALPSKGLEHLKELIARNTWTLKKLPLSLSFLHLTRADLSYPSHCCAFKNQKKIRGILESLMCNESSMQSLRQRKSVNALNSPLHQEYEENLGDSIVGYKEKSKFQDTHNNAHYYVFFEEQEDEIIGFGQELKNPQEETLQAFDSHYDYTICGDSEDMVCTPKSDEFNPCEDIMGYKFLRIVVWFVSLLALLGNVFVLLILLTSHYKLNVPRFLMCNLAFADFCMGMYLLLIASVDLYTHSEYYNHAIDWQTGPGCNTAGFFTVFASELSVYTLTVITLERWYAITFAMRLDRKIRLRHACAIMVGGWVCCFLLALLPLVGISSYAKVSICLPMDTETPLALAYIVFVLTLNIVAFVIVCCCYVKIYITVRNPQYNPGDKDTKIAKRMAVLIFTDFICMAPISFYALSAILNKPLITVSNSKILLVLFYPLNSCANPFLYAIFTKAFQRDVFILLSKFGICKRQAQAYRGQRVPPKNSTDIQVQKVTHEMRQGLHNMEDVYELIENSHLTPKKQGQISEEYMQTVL
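TSHR-expressing cells were treated with compounds, then stimulated with TSH at EC80 (4nM final) for 2 hours at 37 deg C. Cellular cAMP was measured by HTRF competition between lysate cAMP and cAMP-d2 for a cryptate-labelled anti-cAMP antibody.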
TexasRed fluor = Texas Red fluorescence interference in TRb-SRC2 counter-screen. TRb/SRC2 Texas Red total fluorescence interference. Potency, µM (series often up to 106 µM), inactives show top-dose fluorescence change, negative = quenching. actives 0.29% (n = 280,000). AID 1479; active means well fitted curve in either direction with a large enough effect; inconclusive means small, poorly fitted or top-dose-only effect; further: potency means the concentration at half of the fitted maximal effect; on the % scale 0 is the no-effect control and ±100 the full control effect
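Human TRβ ligand-binding domain (0.6 uM) and Texas Red SRC2 peptide (20 nM) in Tris buffer with 1 uM T3 and 5% DMSO were incubated with pinned compound for 5 hr at ambient temperature. Total fluorescence was computed as S + 2P (555/632 nm).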
The depositor's hits bear a star; u = inconclusive; x = not tested or not shown; ! = repeats disagree; [ ] = dose if it differs, or a comment. Unless noted, the call rests on the fitted dose curve; in most records, active means well fitted curve in the direction sought with a large enough effect; inconclusive means small, poorly fitted or top-dose-only effect, or another doubt; inactive means no such curve, though single readings can be large; an effect the other way counts as inactive or inconclusive.

SMILES	FBPA coupling cs	TCR activator	TRb-SRC2 inh	NPSR antagonist	TSHR antag	TexasRed fluor
CCOc1ccc(C(=O)OCCN(CC)CC)cc1	6	2%	6%	3%[46.1 µM]	3	1%
COc1ccc(OC)c(/C=N/NC(=O)CNC(=O)c2cccc3ccccc23)c1	-34*	6%	x	x	1	x
OCCCNC(=S)Nc1ccc2nc(-c3ccccn3)c(-c3ccccn3)nc2c1	-33*	-2%	-1%	-4%[46.1 µM]	1	-1%
COCCn1c(N)c(C(=O)OCc2ccccc2)c2nc3ccccc3nc21	-37*	-2%	-4%	-16%[46.1 µM]	0	-1%
O=C(O)c1ccc(N=Cc2c(O)ccc3ccccc23)cc1	-36*	-3%	x	x	4	x
Cc1cc2c(cc1NS(=O)(=O)c1ccc(Br)cc1)n(C)c(=O)c(=O)n2C	x	x	-21%	x	x	2239µM*[quencher]
COC(=O)c1ccccc1NC(=O)CN1C(=O)COc2ccccc21	x	x	2%	x	x	-1%
COc1ccc(N2CC(NC(=O)c3cc4ccccc4o3)CC2=O)cc1OC (configuration not stated)	x	x	-6%	x	x	0%
COC(=O)C#CC(=O)OC	-3	x	1%	x	x	-1%
Nc1cc(C(=O)O)c(N)c2c1C(=O)c1ccccc1C2=O	-18	4%	40µM*	3.2µM*	-50	45µM*[fluorescent]
Cc1ccc2c(c1)-c1c(ssc1=S)C(C)(C)N2C(=O)c1ccco1	0	-2%[46.1 µM]	-1%	u	-20	-5%
O=C(Nc1ncccn1)c1cc([N+](=O)[O-])cc([N+](=O)[O-])c1	0	4%[46.1 µM]	-2%	15%	-2	-1%
O=C(NC1CCCC1)c1cc(COc2ccc3ncccc3c2)on1	0	3%	2%	-9%	-18	1%
COCCNC(=O)CN1C(=O)c2cccc3cccc1c23	0	x	x	x	-127*	x
Cc1nnc(NC(=O)c2cccc(S(=O)(=O)N3CCc4ccccc43)c2)s1	14	5%	-4%	1.6µM*	-11	-1%
Nc1ccc2c(c1)C(=O)c1ccccc1-2	x	4%	x	x	x	x
CCc1ccc(S(=O)(=O)/N=C2\C=C(Nc3cccc(C(=O)O)c3)C(=O)c3ccccc32)cc1	-44*	-1%	x	x	x	x
Cc1cc2cc(CNC(=O)c3ccc(S(=O)(=O)N4CCCCC4)cc3)ccc2n1C	-20	6%	-8%	-7%[46.1 µM]	1	-3%
CC(C)NC(=O)CC1Nc2c3ccccc3nc(=S)n2C1=O (configuration not stated)	-35*	-1%	2%	-5%[46.1 µM]	-4	-1%
O=C(OCC1OC(OC(=O)c2cc(O)c(O)c(OC(=O)c3cc(O)c(O)c(O)c3)c2)[C@@H](OC(=O)c2cc(O)c(O)c(OC(=O)c3cc(O)c(O)c(O)c3)c2)C(OC(=O)c2cc(O)c(O)c(OC(=O)c3cc(O)c(O)c(O)c3)c2)C1OC(=O)c1cc(O)c(O)c(OC(=O)c2cc(O)c(O)c(O)c2)c1)c1cc(O)c(O)c(OC(=O)c2cc(O)c(O)c(O)c2)c1 (some centres not stated)	-23	x	u	x	x	16µM*[quencher]
S=C(Nc1ccc(Nc2ccccc2)cc1)Nc1ccccn1	-1	6%	-10%	-41%	-29	0%
N#CC(C#N)=C1C=CC=CN1/C(=C\c1ccccc1Cl)C(=O)c1ccccc1	-17	0%	-6%	7.9µM*	19	12%
CCOC(=O)c1c(C)[nH]c(C2=NNC(=Nc3ccccc3)SC2)c1C	-38*	2%[46.1 µM]	2%	-27%[46.1 µM]	-1	3%
CCSc1nsc(NC(=O)Nc2ccccc2F)n1	-1	x	x	x	-20	x
CCOc1ccccc1NC(=O)CN(CCc1ccccc1)S(=O)(=O)c1ccc(C)cc1	x	x	-12%	x	x	0.032µM*[quencher]
SMILES	FBPA coupling cs	TCR activator	TRb-SRC2 inh	NPSR antagonist	TSHR antag	TexasRed fluor
CCCC/C=C\CCCCCCCCCC=O	x	x	9%[201 µM]	x	x	3%[201 µM]
CC(=O)Nc1ccc(N2CCCC2)cc1	-32*	2%	-10%	-23%[46.1 µM]	1	1%
Cc1ccc2onc(CC(=O)N3CCN(c4cccc(Cl)c4)CC3)c2c1	x	x	-27%	x	x	25µM*[quencher]
CCOc1ccc(-n2nc(CO)c(C(=O)NCC(C)O)n2)cc1 (configuration not stated)	x	x	-10%	x	x	0%
CC(C)c1ccc(NC(=O)c2ccc(=O)n(Cc3ccccc3)c2)cc1	x	x	-12%	x	x	0%
CCN(CC)S(=O)(=O)c1cccc(C(=O)Nc2nc3cc4c(cc3s2)OCCO4)c1	-3	6%	-11%	-19%[46.1 µM]	-78*	-5%
CO[C@@H]1[C@H](OC(=O)/C=C/C=C/C=C/C=C/C(=O)O)CC[C@]2(CO2)[C@H]1[C@@]1(C)O[C@@H]1CC=C(C)C	x	x	2%[201 µM]	x	x	0%[201 µM]
CCCCOP(=O)(c1ccc(N(C)C)cc1)C(Nc1ccccc1)c1ccccc1 (configuration not stated)	-4	-9%[46.1 µM]	4%	-53%	4	-1%
O=C1c2ccccc2-c2onc3c(Oc4ccccc4)cc(O)c1c23	-2	x	-12%	-12%[46.1 µM]	-1	35µM*[fluorescent]
COc1cccc(CNC(=O)CSC2=Nc3ccccc3N=C(c3ccc(F)cc3)C2)c1	x	x	-2%	x	x	u
COC(=O)CCCC1=CC2=CC(=O)C(C)(OC(=O)c3cccs3)C(=O)C2=CN1CCc1ccccn1 (configuration not stated)	-31*!	2%	-3%[11.2 µM]	11%	-3	-2%[11.2 µM]
CC1CCc2nc3ccc(S(=O)(=O)N4CCC(C(=O)NCc5ccccc5Cl)CC4)cc3c(C(=O)O)c2C1 (configuration not stated)	-3	-29%	-10%	x	-10	20µM*[quencher]
O=C(Nc1cc(Cl)ccc1O)c1cc2n(n1)C(C(F)(F)F)CC(c1ccc3c(c1)OCO3)N2 (configuration not stated)	0	-4%	-3%	6.3µM*	-25	1%
COc1ccc2[nH]c(=O)c(CNc3ccccc3C)cc2c1	-27	-6%	2%	0%	0	-1%
O=C(Nc1cc(C(F)(F)F)ccc1Cl)c1cc(S(=O)(=O)NCc2ccccc2)ccc1F	x	x	6%	x	x	-2%
O=C(Sc1cccc2cccnc12)c1ccc(F)cc1	-3	x	1%	u	-15	-2%
NC(=O)C1CCN(c2nc(-c3ccccc3)cs2)CC1	x	x	x	x	2	x
COc1ccc(Cl)cc1NC(=O)N1CCC2(CC1)Oc1ccccc1C(=O)N2Cc1ccc(F)cc1	x	x	-3%	x	x	-1%
CCOc1cc2sc(N3CCC(C(=O)Nc4ccc(C)cc4C)CC3)nc2cc1Br	x	x	11%	x	x	7%
